Assay outcomes as filed in PubChem BioAssay.
Most compounds without a hit are left out; they make up all but 8.3% or so of the library.
HCV inhibitor: HCV inhibition; Potency, µM (series often up to 41.8 µM), without a hit: top-dose activity change, negative = inhibition, usual class: inhibitors; 340,000 compounds, 3.4% hits; Huh7.5.1 HCVcc-Cre infection, luciferase reporter, 44 h; further: potency means the concentration at half of the fitted maximal effect
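Infectious HCVcc-Cre (~0.5 moi) was added to cells just after compound, with cells seeded 4 h earlier at 1,000 per well. Luciferase activity after 44 h culture reported infection; substrate was incubated 15 min at room temperature before reading.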
Lassa entry inh: inhibitors of Lassa virus binding or cell entry; AID 540256; Lassa virus pseudotype entry inhibition, cell reporter; Potency, µM (top dose mostly 37.9 µM), without a hit: at the highest dose activity change, negative = inhibition, most hits filed as inhibitors; 300,000 compounds, 1.2% hits; calls by dose curve; tested in HEK293 cells; further: potency means the concentration at half of the fitted maximal effect; nearly all actives have a fitted effect of over 50% in size
HCMV antiviral: inhibitors of human cytomegalovirus. HFF cells, HCMV-luciferase reporter, 72 h; active compounds read low. activity change, negative = inhibition, % at 57.5 µM. 410,000 compounds, 4.5% hits; in the data active means activity change below about -60%; inconclusive means no clear call, values can overlap the other calls; inactive means above about -39%
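Cell-based, HFFs, 1000 cells/well, 16 h 37C; cpds in DMSO + HCMV-luc, MOI 1 PFU/cell; 72 h 37C; OneGlo luminescence after 5 min RT; norm. to buffer vs Salinomycin 10uM.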
MARV entry inh: blocks Marburg virus binding to or entry into cells. Marburg virus pseudotyped entry inhibition, cell reporter. Potency, µM (titrated, usually from 37.8 µM), without a hit: at the top dose activity change, negative = inhibition, hits mostly inhibitors. 300,000 compounds, 1.8% hits. AID 540276; calls by dose curve; tested in HEK293 cells; further: potency means the concentration at half of the fitted maximal effect
FMDV antiviral: antivirals against foot and mouth disease virus; FMDV antiviral cell-based qHTS; Potency, µM (highest dose often 57.9 µM), for the others: top-dose activity change, negative = inhibition, actives largely listed as inhibitors; 410,000 compounds, 1.2% hits; calls by dose curve; tested in HEK293T cells; further: read-out not given here; potency means the concentration at half of the fitted maximal effect; nearly all actives have a fitted effect of over 45% in size
FBPA Giardia inh: blocks Giardia fructose-bisphosphate aldolase activity; purified Giardia FBPA; Potency, µM (doses to about 59.6 µM), for the others: top-dose activity, negative = inhibition, actives largely listed as inhibitors; 290,000 compounds, 0.71% hits; AID 2451; further: potency means the concentration at half of the fitted maximal effect; nearly all actives have a fitted effect of over 55% in size
Target sequence (A8B2U2 whole entry, looked up): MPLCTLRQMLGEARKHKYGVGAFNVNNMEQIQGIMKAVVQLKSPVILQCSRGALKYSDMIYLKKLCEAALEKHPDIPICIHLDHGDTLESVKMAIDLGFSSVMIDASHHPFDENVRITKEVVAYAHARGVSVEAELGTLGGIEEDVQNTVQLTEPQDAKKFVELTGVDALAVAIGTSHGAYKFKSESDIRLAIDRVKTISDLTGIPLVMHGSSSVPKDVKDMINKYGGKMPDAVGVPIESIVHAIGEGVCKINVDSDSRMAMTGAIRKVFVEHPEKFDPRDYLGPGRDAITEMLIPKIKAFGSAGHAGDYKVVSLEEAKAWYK
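40 nM FBPA preincubated 10 min at RT with compound (up to 57.5 uM final), then substrate plus GAPDH/TPI/NAD/arsenate coupling and diaphorase/resazurin added. Fluorescence read after 20 min at RT, 525/598 nm.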
The depositor's hits bear a star; ? = inconclusive; · = no result given; [ ] = another dose, or the depositor's remark. Unless noted, the call rests on the fitted dose curve; in most records, active means well fitted curve in the direction sought with a large enough effect; inconclusive means small, poorly fitted or top-dose-only effect, or another doubt; inactive means no such curve, though single readings can be large; an effect the other way counts as inactive or inconclusive. On the % scale 0 is the no-effect control and ±100 the full control effect.

SMILES	HCV inhibitor	Lassa entry inh	HCMV antiviral	MARV entry inh	FMDV antiviral	FBPA Giardia inh
C=CC[C@@H]1C=C[C@H](Oc2ccc(C)cc2)[C@H](COC(=O)NCc2cccc3ccccc23)O1	·	·	·	·	·	-1%[12.9 µM]
N=c1ccn(Cc2ccccc2Cl)cc1	2.5µM*	-2%	-85*	?	?	1%
O=C(c1ccc(F)cc1)n1nc(-c2cccnc2)nc1NCc1ccc(F)cc1	·	0%[46.1 µM]	5	?	-5%	·
CN=c1scc(-c2ccccc2F)n1/N=C/c1ccc[nH]1	-26%	?	-99*	1µM*	126µM*	-11%
CC(C)Oc1cc(F)ccc1-c1cc(C(=O)Nc2cccc(C(F)(F)F)c2)[nH]n1	·	·	-64*	·	?	·
CC(=O)OC1CC2C(C)(C)C(=O)C=C[C@]2(C)C2CC[C@]3(C)C(=CC(=O)OC3c3ccoc3)[C@]12C (stereo partly drawn)	·	·	·	·	25µM*	1%
CCOc1ccc(NC(=O)CSc2oc(-c3cccs3)nc2S(=O)(=O)c2ccc(C)cc2)cc1	·	0%[46.1 µM]	21	-1%[46.1 µM]	-7%	·
Cc1ccc(/C=N/NC(=O)CSc2nnc(-c3ccccc3)n2-c2ccc(Cl)cc2)o1	?	-9%	-84*	-2%	-14%	6%
CCOC(=O)N1CCc2c(sc3c2c(=O)n(Cc2ccccc2)c(=O)n3CC(=O)Nc2ccc(C)c(C)c2)C1	·	1%[46.1 µM]	?	-25%[46.1 µM]	-12%	·
NCCNC(=O)c1ccc(Cl)cn1	·	·	-11	·	-8%	-12%
O=c1c(Cl)c(N2CCN(c3ccc(F)cc3)CC2)cnn1C12CC3CC(CC(C3)C1)C2	0%	-45%	-63*	?	?	5%
CS(=O)(=O)c1ccc(NC(=O)C2CCCN(C(=O)c3ccc(Cl)cc3)C2)cc1 (stereo not drawn)	1%	·	3	·	-25%	·
S=C(Nc1ccccc1)Nc1nc2ccccc2n1CCOc1ccccc1	6.3µM*	-10%	7	?	25%	-1%
Cc1ccc(NC(=S)N/N=C/c2ccc([N+](=O)[O-])s2)cc1	?	18µM*	-74*	?	?	6%
Cc1ccc(C(C)C)c(OCC(=O)NCC2(N3CCOCC3)CCCCC2)c1	·	-6%[46.1 µM]	?	?	?	·
Cc1ccc(CNC(=O)Nc2cc(C(=O)NCc3ccc(C(C)C)cc3)ccc2N2CCCC2)cc1	·	17%[46.1 µM]	2	·	?	·
COc1ccc(N(C(=O)C(C)C)S(=O)(=O)c2cccc3cccnc23)cc1	-14%	4%	-67*	5%	-14%	-2%
O=C(O)c1cc(N/N=C/c2ccc3c(c2)OCCO3)ccc1Cl	0%	1.6µM*	163	?	2.5µM*	0%
CN(C)c1ccc(/C=N/n2c(COc3ccccc3)n[nH]c2=S)cc1	16%	0.92µM*	-26	5%	5%	24%
COc1ccc(/C=N\NC(=O)c2ccccc2Cl)cc1COc1c(F)c(F)c(F)c(F)c1F	2.2µM*	?	101	?	?	·
Cc1[nH]c2ccccc2c1CC(=O)Nc1ccc(Nc2cccnc2)c(-c2cc(F)cc(F)c2)c1	·	·	-11	·	·	·
Cc1ccc(C)c(OCC(=O)Nc2ccccc2N2CCCC2)c1	-10%	4%[46.1 µM]	-19	?	-18%	21%
COc1cc(NC(=O)c2cc3ccccc3cc2OC)ccc1NC(=O)c1cccs1	3.2µM*	·	·	·	?	·
COc1ccccc1Nc1nn2c(=O)c3ccc(C(=O)NCc4ccc(F)cc4)cc3nc2s1	·	?	-90*	·	?	·
CC(C)N(Cc1nc(-c2ccc(Cl)cc2)no1)C(=O)c1ccco1	·	-2%[46.1 µM]	-28	-3%[46.1 µM]	?	·
SMILES	HCV inhibitor	Lassa entry inh	HCMV antiviral	MARV entry inh	FMDV antiviral	FBPA Giardia inh
O=C(c1ccccc1)N1CCN(CCc2ccccn2)CC1	31%	13%	-17	-12%[46.1 µM]	-4%	8%
Cc1ccc(-c2nnc(Nc3ccccc3)c3ccccc23)cc1S(=O)(=O)NCC1CCCO1 (stereo not drawn)	?	?	?	?	5%	-3%
COc1ccc(CNC(=O)CCNC(=O)c2ccc(C(C)(C)C)cc2)cc1OC	2%	8%	?	-1%	-15%	·
CC1Cc2cc(S(=O)(=O)N3CCC(C(=O)N(C)Cc4ccccc4)CC3)ccc2N1C(=O)C1CC1 (stereo not drawn)	5.6µM*	·	-25	·	?	-7%
Cn1nc([N+](=O)[O-])c(C(C#N)c2nc3ccccc3n2C)c(Cl)c1=O (stereo not drawn)	11%	2%	-76*	0%	-9%	8%
Cc1ccc(C)n1C1C(=O)N(C)c2ccc(OC(F)(F)F)cc21 (stereo not drawn)	·	·	-1	·	·	·
CC1=NOC2(C1)N(C)c1ccccc1C2(C)C (stereo not drawn)	7%	6%	5	1%	0%	19%
CCc1nc(N)nc(N)c1-c1ccc(Cl)c([N+](=O)[O-])c1	?	?	-99*	?	?	·
C[C@H](NC(=O)[C@@H](N)Cc1ccc(O)cc1)C(=O)NCC(=O)N[C@H]1CSSC[C@@H](C(=O)O)NC(=O)[C@H](CO)NC(=O)[C@H]([C@@H](C)O)NC(=O)[C@H](Cc2ccccc2)NC(=O)[C@H]([C@@H](C)O)NC(=O)[C@H](CCCCN)NC(=O)[C@H](Cc2c[nH]c3ccccc23)NC(=O)[C@H](Cc2ccccc2)NC(=O)[C@H](Cc2ccccc2)NC(=O)[C@H](CC(N)=O)NC(=O)[C@H](CCCCN)NC1=O	·	·	·	·	·	5%
Cc1cccc(-n2c(CNC(=O)c3cccc(F)c3)nnc2SCC(=O)Nc2ccccc2F)c1	·	?	-2	?	0%	·
O=C(Nc1cccc(NC(=O)c2nccc3ccccc23)c1)c1ccco1	-22%	4%	-97*	-29%	·	-21%
CCOc1ccccc1CNC(=O)C1CCCN(c2ncnc3onc(-c4ccc(F)cc4)c23)C1 (stereo not drawn)	·	-1%[46.1 µM]	4	·	-18%	·
O=C(/C=C/c1ccccc1)Nc1nc(-c2ccncc2)cs1	7.9µM*	?	-63*	?	13µM*	-2%
Cc1cccc(-c2ocnc2C(=O)Nc2ccccc2NC(=O)c2ccccn2)c1	?	?	-98*	?	0%	19%
Cc1cccc(N2CCN(C(=O)c3ccc4c(c3)N(Cc3cccc(Cl)c3)C(=O)c3ccccc3S4=O)CC2C)c1 (stereo not drawn)	·	?	-67*	·	-19%	·
COc1ccc(S(=O)(=O)Nc2ccc3c(c2)n(C)c(=O)n3C)cc1F	?	-24%[46.1 µM]	-6	-5%[46.1 µM]	-28%	·
Cc1ccc(CN(C(=O)COc2ccccc2Cl)c2ccccn2)o1	·	?	73	3%[46.1 µM]	66%	·
Cn1c(=O)[nH]c(=O)c2c1nc(N1CCCCC1)n2CCSc1nc2ccccc2o1	4%	·	5	3%	0%	-12%
COc1cc(C2C(C(C)=O)=C(O)C(=O)N2CCN2CCOCC2)ccc1O (stereo not drawn)	1%	17%	62	0%	0%	-16%
CC[C@]12c3[nH]c4ccc(OC)cc4c3CCN1C(=O)C(CC(=O)NCC13CC4CC(CC(C4)C1)C3)C[C@@H]2C(=O)N1CCN(C(=O)c2ccco2)CC1 (stereo partly drawn)	0%	·	·	-1%	?	·
